Bioassay records from PubChem BioAssay.
In the library only some 7.1% were active in any assay of this set; here they are far more common.
ATXN2 expr inh = reduces ATXN2 reporter expression in HEK-293 cells. HEK-293 ATXN2-luciferase reporter, luminescence, 24 h. Potency, µM (top dose mostly 57 µM), without a hit: at the highest dose activity change, negative = inhibition, usual class: inhibitors. hit rate 0.72% among 360,000. AID 1745845; also: potency is read from the fitted curve at half-maximal effect; % is scaled to controls: 0 for no effect and ±100 for the full control effect; nearly all actives have a fitted effect of over 55% in size
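qHTS (up to 57 uM final) was run with 24 h compound exposure of reporter cells at 37 °C. Each well was multiplexed: SteadyGlo luminescence measured ATXN2-luciferase expression after a fluorogenic Gly-Phe-AFC viability readout (25 uM final).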
PINK1 expr mod = PINK1 expression modulation; PINK1 immunofluorescence, high-content cytometry, 24 h; Potency, µM (doses to about 76.6 µM), without a hit: at the highest dose activation (PINK1 increase), usual class: activators; hit rate 0.2% among 410,000; AID 624263; active = well fitted activation curve with a large enough effect; inconclusive = small, poorly fitted or top-dose-only effect; cell line not stated here; also: potency is read from the fitted curve at half-maximal effect; % of control where 0% means no effect; nearly all actives have a fitted effect of over 65% in size
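PINK1 protein, normally rapidly degraded, was detected by immunofluorescence after 24 hour compound treatment of a stable cell line. Titration data (5 concentrations) came from laser-scanning cytometry, with CCCP-treated wells as controls.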
ATXN viability = reduces viability in counter-screen for ATXN expression inhibitors. Potency, µM (highest dose often 56.7 µM), usual class: cytotoxic. S2 cells (HEK-293 line with an ATXN2-luciferase reporter) viability, CellTiter-Fluor protease fluorescence, 24 h. AID 651635. hit rate 0.49% among 400,000; also: potency is read from the fitted curve at half-maximal effect; nearly all actives have a fitted effect of over 40% in size
MCF10A rereplic = induces DNA re-replication in MCF 10a normal breast cells. hit rate 2.9% among 350,000. MCF 10A DNA re-replication, Hoechst nuclear intensity, 48 h. Potency, µM (highest dose often 46.1 µM), inactives show top-dose activity, positive = re-replication, actives largely listed as activators; also: potency is read from the fitted curve at half-maximal effect; % of control where 0% means no effect; nearly all actives have a fitted effect of over 50% in size
IL1B secr inh = inflammasome signaling inhibition, IL-1 beta readout | activity change, % at 57.5 µM | THP-1 LPS/ATP IL-1B secretion, AlphaLISA, 16 h; hits give low values | hit rate 4.7% among 360,000; in the data active = activity change below about -50%; inconclusive = mostly about -30% to -49%; also: % is scaled to controls: 0 for no effect and ±100 for the full control effect
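Secreted IL-1B measured by AlphaLISA bead assay after 16 h compound exposure of THP-1 cells; compounds (final up to 57.5 uM) added 1 h before LPS (250 ng/mL) and ATP (1.25 mM) stimulation; lower signal means less secretion.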
SW480 rereplic = inducers of DNA re-replication in SW480 colon cancer cells; SW480 DNA re-replication, Hoechst DNA content imaging, 48 h; Potency, µM (highest dose often 46.1 µM), without a hit: at the top dose re-replication activation, most hits filed as activators; hit rate 1.8% among 340,000; AID 624297; also: potency is read from the fitted curve at half-maximal effect; % of control where 0% means no effect; nearly all actives have a fitted effect of over 55% in size
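Cells (250 per well) received 23 nL compound or DMSO by pin tool and were kept 48 hr at 37 C, 5% CO2. Nuclei were then stained with Hoechst for 40 min and scanned for DNA content.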
The depositor's hits bear a star; i = inactive; ? = inconclusive; / = no result given; [ ] = remark or other dose. Unless noted, calls follow the shape of the dose curve; as a rule, active = well fitted curve in the direction sought with a large enough effect; inconclusive = small, poorly fitted or top-dose-only effect, or another doubt; inactive = no such curve, though single readings can be large; an effect the other way counts as inactive or inconclusive.

SMILES	ATXN2 expr inh	PINK1 expr mod	ATXN viability	MCF10A rereplic	IL1B secr inh	SW480 rereplic
C=CCNCCCCOc1ccccc1-c1ccccc1	-4%	8%	i	?	-85*	14%
CC(=O)N1CCC(N(Cc2ccco2)C(=O)Nc2ccc(C)c(Cl)c2)CC1	-23%	1%	i	/	/	/
O=C(CCCn1c(SCc2cccc(F)c2)nc2ccccc2c1=O)NCC1CCCO1 (centres undefined)	-34%	2%	?	-3%	-79*	0%
C(=NN=Cc1c[nH]c2ccccc12)c1c[nH]c2ccccc12	/	?	i	/	-1	/
CCOc1cc(C2c3c(-c4cc(C)ccc4O)n[nH]c3C(=O)N2CCCOC(C)C)ccc1O (centres undefined)	/	1%	/	/	/	/
CN=c1scc(-c2ccc([N+](=O)[O-])cc2)n1/N=C/c1ccco1	-16%	1%	i	-8%	-10	-3%
Cc1ccc(Cn2c(=O)n(CCCCC(=O)NCCc3ccc(Cl)cc3)c(=O)c3ccccc32)cc1	10%	13%	i	/	/	/
COc1cc(=O)n2c(c1C(=O)NC(C)c1ccco1)CCN(C(=O)c1ccc3c(c1)OCCO3)CC2 (centres undefined)	/	0%	i	/	/	/
COc1cc2c(cc1OC)CN(C(=O)CSc1ccccc1C)CC2	11%	0%	i	2%	-60*	0%
O=c1cc(N2CCCCC2)c(-c2ccccc2)n[nH]1	3%	0%	i	1%	41	-3%
COc1ccc(C2Nc3ccccc3-n3c(-c4ccccc4)c4c(=O)n(C)c(=O)n(C)c4c32)cc1 (centres undefined)	-4%	4%	i	/	/	/
Cc1nc(N)sc1-c1ccnc(Nc2ccc(N3CCOCC3)cc2)n1	11µM*	/	/	/	/	/
Cc1c(CNCCCc2ccccc2)c(C(=O)O)c(C)n1Cc1cccc(Cl)c1	-2%	0%	?	/	/	/
Cc1cc(-c2nnc3n2N=C(c2ccc(-c4ccccc4)cc2)CS3)n[nH]1	?	15%	?	?	-62*	3%
COc1ccc(NC(=O)c2ccco2)cc1S(=O)(=O)N1CCOCC1	2%	?	i	-8%	3	-5%
CCOC(=O)c1sc(CS(=O)(=O)c2ccc(Cl)cc2)nc1C	-5%	-1%	i	?	3	?
COCCSc1nnc(NC(=O)CCS(=O)(=O)c2ccccc2)s1	38%	1%	i	?	-103*	?
COc1cc(OC)c(N(C)C(=O)c2nn(C)c3c2CSc2ccccc2-3)cc1Cl	/	3%	/	/	/	/
CC(C)Nc1cc(C(C)(C)C)nc2c(-c3ccccc3)cnn12	63%	5%	i	?	-70*	-3%
C[C@@H](NC(=O)/C(C#N)=C/c1ccc(O)c(O)c1)c1ccccc1	-17%	2%	?	-8%	28	18%
Cc1nc2cc(-c3ccccc3)sc2c(=O)n1N	0.89µM*	-2%	i	0%	-6	-12%
COc1cccc(/C=N/Nc2nc3ccccc3[nH]2)c1OC	49%	6%	i	33%	-12	-1%[9.22 µM]
O=C(NCc1cccs1)c1ccc(CSc2nc3ccncc3n2Cc2cccc(F)c2)cc1	-21%	2%	?	/	/	/
O=C(COc1ccccc1-c1ccccc1)N/N=C/c1cccc2ccccc12	0%	1%	?	0.46µM*	18	?
CCCN1CNc2c(c(=O)[nH]c(=S)n2CCc2cc(OC)cc(OC)c2)C1	/	0%	/	/	/	/
SMILES	ATXN2 expr inh	PINK1 expr mod	ATXN viability	MCF10A rereplic	IL1B secr inh	SW480 rereplic
Cc1ccc(C(C)C)c(OCc2ccc(C(=O)N/N=C/c3cccc(O)c3O)cc2)c1	3µM*	?	i	?	74	?
CCOC(=O)c1ccc(-n2ccnc2)c(NC(=O)c2ccc(C(C)(C)C)cc2)c1	10%	12%	i	?	0	13µM*
O=C(C=Cc1ccccc1)c1ccc([N+](=O)[O-])cc1	-14%	2%	i	160%	-27	16µM*
O=C1C(Br)=Cc2cccc3cccc1c23	-6%	4%	/	1%	-75*	-3%
CCN(CC)c1ccc(/C=N/Nc2nc(C)cc(=O)[nH]2)c(O)c1	?	2%	?	8.2µM*	91	?
CCCCNc1c(-c2ccc(OC)c(SC(C)CC)c2)nc2cc(C)ccn12 (centres undefined)	25µM*	15%	32µM*	21µM*	-85*	?
O=[N+]([O-])c1ccc(Sc2nnnn2-c2ccccc2)c(Cl)c1	6%	2%[38.3 µM]	i	4.1µM*	6	?
O=C(NCC(c1cccs1)N1CCOCC1)c1cn(-c2ccccc2)nc1-c1ccc(F)cc1 (centres undefined)	-35%	3%	i	?	-60*	?
COc1cccc(OCC(O)CN2CCC(CN3C(=O)c4cccc5cccc(c45)C3=O)CC2)c1 (centres undefined)	?	-3%	?	?	-97*	?
CC(=O)Nc1ccc2nc(NC(=O)COc3ccccc3C)sc2c1	5%	8%	i	1%	4	2%
CCc1nc(SCC(=O)NNC(=O)c2ccc(OC)cc2)c2ccccc2n1	-10%[11.3 µM]	-1%	i	12%	-29	-22%
Cc1ccc(C(=O)c2oc3ccccc3c2NC(=O)Cc2coc3cc(C)ccc23)cc1	4%	1%	i	/	/	/
O=C(Nc1ccncc1)C1C(=O)c2ccccc2N(Cc2ccccc2)C1=O (centres undefined)	/	0%	/	/	/	/
Cc1ccc(S(=O)(=O)N2CCN(c3ccnc4cc(Cl)ccc34)CC2)cc1	-9%[11.3 µM]	1%	i	13%	-81*	-19%
CCOc1ccc(N(C)C(=O)CS(=O)(=O)c2cccc3nsnc23)cc1	3%	-5%	i	/	/	/
CC(=O)C1=C(O)C(=O)N(CCc2ccccc2)C1c1ccccc1[N+](=O)[O-] (centres undefined)	-5%	5%	i	11%	27	1%
OC(Cc1cccc(Br)c1)c1ncc(-c2cccc(C(F)(F)F)c2)[nH]1 (centres undefined)	?	?	?	/	-8	/
COC(=O)c1ccc(C(=O)OC)c(NC(=O)N2c3ccccc3Sc3ccccc32)c1	?	18%[38.3 µM]	?	-2%	35	8%
